Laboratory results as given in PubChem BioAssay AID1159580 (chemical genetic matrix, 2015).
Where “and” joins values, the source holds several entries; their conditions need not be identical. Equal values may be shown once. Out of some 5,500 compounds screened, about 2,000 (36%) were called active. About 18% were inconclusive and are not listed. No stated cut-off is given here; in the data, active means normalized growth mostly below about 0.91 (no sharp cut-off); inconclusive means no clear call, values can overlap the other calls; inactive means mostly above about 0.92. This is one part of the list.

Test: chemical genetic growth profiling, strain panel (AID 1159580);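 further: tested at 20 µM; growth read once vehicle control cultures reached saturation at 30 °C; 1 = growth at the plate median or of vehicle wells; lower values mean less growth of the strain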
Settings: S. cerevisiae deletion strains, growth OD

Measured: normalized growth

O=C(O)c1cc(=O)c2ccccc2[nH]1
inactive: locus YAL013W, strain DEP1, active compounds read low 0.991 and 1.01 | locus YAL021C, strain ccr4, active compounds read low 0.96 | locus YAL026C, strain drs2, active compounds read low 0.986 | locus YAL030W, strain snc1, active compounds read low 0.987 | locus YAL040C, strain CLN3, active compounds read low 0.998 | locus YBL061C, strain skt5, active compounds read low 0.972 | locus YBR009C, strain hhf1, active compounds read low 0.979 | locus YBR021W, strain FUR4, active compounds read low 1.02 | locus YBR023C, strain chs3, active compounds read low 0.98 | locus YBR171W, strain sec66, active compounds read low 0.975 | locus YBR229C, strain ROT2, active compounds read low 0.96 | locus YBR231C, strain swc5, active compounds read low 0.998 | locus YBR279W, strain paf1, active compounds read low 0.992 | locus YCL011C, strain gbp2, active compounds read low 0.986 | locus YCL016C, strain dcc1, active compounds read low 0.981 | locus YCL029C, strain bik1, active compounds read low 0.989 | locus YCL061C, strain MRC1 (second series), active compounds read low 0.992 | locus YCL061C, strain MRC1, active compounds read low 0.983 | locus YCL069W, strain vba3, active compounds read low 0.993 | locus YCR088W, strain abp1, active compounds read low 0.987 | locus YDL005C, strain med2, active compounds read low 0.975 | locus YDL035C, strain GPR1, active compounds read low 0.998 | locus YDL040C, strain nat1, active compounds read low 0.988 | locus YDL074C, strain BRE1, active compounds read low 0.986 | locus YDL101C, strain DUN1, active compounds read low 0.964 | locus YDL134C, strain PPH21, active compounds read low 0.972 | locus YDL185W, strain tfp1, active compounds read low 0.979 | locus YDL192W, strain arf1, active compounds read low 0.991 | locus YDR001C, strain nth1, active compounds read low 0.991 | locus YDR069C, strain doa4, active compounds read low 0.97 | locus YDR101C, strain arx1, active compounds read low 0.993 | locus YDR137W, strain rgp1, active compounds read low 1.02 | locus YDR150W, strain NUM1, active compounds read low 0.975 and 1.01 | locus YDR159W, strain sac3, active compounds read low 0.962 | locus YDR162C, strain NBP2, active compounds read low 0.99 | locus YDR195W, strain ref2 0.968 | locus YDR297W, strain sur2, active compounds read low 0.985 | locus YDR318W, strain mcm21, active compounds read low 0.99 | locus YDR334W, strain swr1, active compounds read low 0.984 | locus YDR335W, strain msn5, active compounds read low 0.99 | locus YDR363W, strain ESC2, active compounds read low 0.981 | locus YDR388W, active compounds read low 0.997 | locus YDR392W, strain spt3, active compounds read low 0.963 | locus YDR502C, strain sam2, active compounds read low 0.995 | locus YEL003W, strain gim4, active compounds read low 0.988 | locus YEL037C, strain rad23, active compounds read low 0.99 | locus YEL061C, strain CIN8 (second series), active compounds read low 0.993 | locus YEL061C, strain CIN8, active compounds read low 0.992 | locus YER002W, strain NOP16, active compounds read low 0.98 | locus YER015W, strain faa2, active compounds read low 0.984 | locus YER016W, strain bim1, active compounds read low 0.987 | locus YER110C, active compounds read low 0.978 | locus YER111C, strain swi4, active compounds read low 0.983 | locus YER155C, strain BEM2 (second series), active compounds read low 0.981 | locus YER155C, strain BEM2, active compounds read low 0.997 | locus YER167W, strain BCK2, active compounds read low 1 | locus YFR010W, strain ubp6, active compounds read low 0.977 | locus YGL078C, strain dbp3, active compounds read low 0.987 | locus YGL086W, strain mad1, active compounds read low 0.998 | locus YGL167C, strain pmr1, active compounds read low 0.973 | locus YGL173C, strain kem1, active compounds read low 0.986 | locus YGL227W, strain vid30, active compounds read low 0.984 | locus YGL240W, strain doc1, active compounds read low 0.987 | locus YGL248W, strain PDE1, active compounds read low 0.977 | locus YGL253W, strain hxk2, active compounds read low 0.988 | locus YGR078C, strain PAC10, active compounds read low 0.999 and 0.983 | locus YGR135W, strain pre9, active compounds read low 0.988 | locus YGR229C, strain SMI1, active compounds read low 1 | locus YGR252W, strain gcn5, active compounds read low 0.992 | locus YHR013C, strain ard1, active compounds read low 0.958 | locus YHR027C, strain rpn1, active compounds read low 1 | locus YHR030C, strain SLT2, active compounds read low 0.991 and 0.972 | locus YHR079C, strain IRE1 (second series), active compounds read low 0.989 | locus YHR079C, strain IRE1, active compounds read low 0.985 | locus YHR094C, strain hxt1, active compounds read low 0.996 | locus YHR129C, strain ARP1, active compounds read low 0.995 | locus YHR142W, strain chs7, active compounds read low 0.99 | locus YHR200W, strain rpn10, active compounds read low 0.987 | locus YIL066C, strain RNR3, active compounds read low 0.973 | locus YIL073C, strain SPO22, active compounds read low 0.95 | locus YIL125W, strain kgd1, active compounds read low 0.987 | locus YIR030C, strain dcg1, active compounds read low 0.983 | locus YJL092W, strain hpr5, active compounds read low 0.987 | locus YJL095W, strain BCK1 (second series), active compounds read low 0.973 | locus YJL095W, strain BCK1, active compounds read low 1.04 and 0.987 | locus YJL115W, strain asf1, active compounds read low 0.992 | locus YJL129C, strain trk1, active compounds read low 0.973 | locus YJL134W, strain LCB3, active compounds read low 0.982 | locus YJL154C, strain vps35, active compounds read low 0.98 | locus YJL164C, strain tpk1, active compounds read low 1.01 | locus YJL166W, strain qcr8, active compounds read low 0.998 | locus YJL168C, strain set2, active compounds read low 0.996 | locus YJL187C, strain SWE1 (second series), active compounds read low 0.967 | locus YJL187C, strain SWE1, active compounds read low 0.987 | locus YJR043C, strain POL32, active compounds read low 1 | locus YJR066W, strain TOR1, active compounds read low 0.88
